Bioassay records (PubChem)
This is a sample that favours compounds with a hit; in the whole collection about 3.4% have one here.
hgDAF12 agonist: H. glycines DAF-12 receptor agonists, primary screen, cell-based, luminescence, HEK293, GAL4 fusion, UAS-luciferase; Nuclear hormone receptor DAF-12 (Heterodera glycines), GAL4 fusion; activation, % at 6.8 µM; HEK293 GAL4-hgDAF12 UAS-luciferase reporter, agonist luminescence; normalized to butyrate control; 370,000 compounds, 1.8% hits; AID 687014, 2013;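 active means activation above a cutoff set at the mean of all screened compounds plus 3 SD, cut at about 10% in these data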;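 further: 0% = DMSO wells and 100% = sodium butyrate wells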
APP 5'UTR act: activators of APP 5'UTR luciferase reporter, primary screen, SH-SY5Y cells; activation, % at 2 µM; SH-SY5Y APP 5'UTR luciferase reporter, luminescence; zero percent = DMSO vehicle wells; 190,000 compounds, 1% hits;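 active means activation above a set limit, based on mean plus 3 SD of controls, cut at about 140% in these data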
hcDAF12 agonist: H. contortus DAF-12 nuclear receptor activators, primary screen, cell-based, luminescence, HEK293, lit1-tk-luc reporter; 370,000 compounds, 1.4% hits; AID 652067, 2013; activation, % at 6.8 µM; HEK293 hcDAF-12 lit1-tk-luc reporter; 0% DMSO, 100% Δ7-dafachronic acid;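 active means activation above the mean of all tested compounds plus 3 SD, cut at about 5.5% in these data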;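 further: 100% = response to 3 µM Δ7-dafachronic acid high control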
NF-kB neuron act: activators of NF-kB expression in neurons, primary screen, cell-based, HTS; fold change at 12.5 µM; human neuronal cells, NF-kB reporter expression; stronger effect = higher value; AID 1239, 2008; 190,000 compounds, 1.6% hits; in the data active means fold change above about 3.3
ssDAF12 agonist: S. stercoralis DAF-12 nuclear receptor activators, primary screen, cell-based, luminescence, HEK293, GRIP1 co-expression, lit1-tk-luc; Nuclear hormone receptor DAF-12 (Strongyloides stercoralis); HEK293 ssDAF-12/GRIP1 lit1-tk-luc reporter; % of 3 µM dafachronic acid response; activation, % at 6.8 µM; 370,000 compounds, 1% hits; AID 652126, 2013;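 active means activation above the mean over all tested compounds plus 3 SD, cut at about 0.9% in these data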;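 further: 0% = DMSO-only wells and 100% = 3 µM delta7-dafachronic acid wells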
LXRb hcDAF ctr: LXR agonists, Gal4 luciferase reporter, confirmation, counter-screen for hcDAF-12 agonist project, cell-based, luminescence, HEK293, H. contortus campaign. AID 743027, 2013. activation, % at 6.8 µM. shares compounds with hcDAF12 agonist. HEK293 Gal4-LXR tk-luc reporter, 24 h; normalized: DMSO 0%, positive control 100%. 3,400 tested, under 10 active;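 active means mean percent activation of the reporter above a cutoff set as the average over tested compounds plus their standard deviation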
Target sequence (P55055 whole entry, looked up, the tested form may be a part): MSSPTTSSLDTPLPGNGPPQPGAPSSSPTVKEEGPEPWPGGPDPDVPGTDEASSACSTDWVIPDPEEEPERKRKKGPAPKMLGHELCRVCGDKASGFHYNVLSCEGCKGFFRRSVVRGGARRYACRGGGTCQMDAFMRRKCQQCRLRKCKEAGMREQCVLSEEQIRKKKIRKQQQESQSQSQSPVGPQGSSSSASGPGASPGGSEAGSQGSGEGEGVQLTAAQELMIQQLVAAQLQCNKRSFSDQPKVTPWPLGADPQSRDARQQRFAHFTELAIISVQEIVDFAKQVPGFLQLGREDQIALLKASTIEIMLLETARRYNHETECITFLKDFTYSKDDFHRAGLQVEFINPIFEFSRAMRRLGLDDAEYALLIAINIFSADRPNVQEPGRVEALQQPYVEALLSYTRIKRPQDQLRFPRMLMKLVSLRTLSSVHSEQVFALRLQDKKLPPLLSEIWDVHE
hcDAF12 conf: H. contortus DAF-12 receptor agonists, confirmation, cell-based, luminescence, HEK293, lit1-tk-luc, triplicate | shares compounds with hcDAF12 agonist | HEK293 hcDAF-12 lit1-tk-luc reporter; % of Δ7-dafachronic acid response | activation, % at 6.8 µM | 3,400 compounds, 61% hits;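 active means mean activation across triplicate tests above the threshold derived from the earlier primary screen, cut at about 5.5% in these data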;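 further: 0% = DMSO only wells and 100% = 3 µM Δ7-dafachronic acid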
hgDAF12 conf: H. glycines DAF-12 receptor agonists, confirmation, cell-based, luminescence, HEK293, GAL4-LBD fusion | shares compounds with hgDAF12 agonist | HEK293 GAL4-hgDAF12 luciferase reporter, agonist mode; percent of butyrate response | activation, % at 6.8 µM | 3,300 compounds, 80% hits | AID 743050, 2013;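 active means mean activation over triplicate wells above the hit cutoff derived from the earlier primary screen, cut at about 11% in these data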;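 further: 0% = DMSO low control and 100% = 2 mM sodium butyrate high control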
LXRb DAF12 ctr: LXR agonists, Gal4 luciferase reporter, confirmation, counter-screen for hgDAF-12 agonist project, cell-based, luminescence, HEK293, H. glycines campaign | shares compounds with hgDAF12 agonist | 24 h | activation, % at 6.8 µM | 3,300 tested, under 10 active;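 active means mean activation of the triplicate above a set limit carried over from the primary screen, none filed active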
* marks the source's active call; other numbers are inactive results.

What do the screens show for `CCCCNC(=O)C1CCCN1C(=O)Nc1cc(Cl)cc(Cl)c1` (configuration not stated)?
hgDAF12 agonist: 0.4; hcDAF12 agonist: -1.8; ssDAF12 agonist: 0.7

What do the screens show for `Cc1nn(-c2ccccc2C(=O)O)c(=O)c2ccccc12`?
hgDAF12 agonist: -0.7; APP 5'UTR act: 14.7; hcDAF12 agonist: 0.0; NF-kB neuron act: 1.15; ssDAF12 agonist: -1.2

Results for COc1ccc(C(=O)Nc2ccc(C3(C#N)CCCC3)cc2)cc1 ?
hgDAF12 agonist: 1.1; APP 5'UTR act: 19.9; hcDAF12 agonist: -0.7; NF-kB neuron act: 1.3; ssDAF12 agonist: -1.0

Results for Cc1ccc(NC(=O)C(=O)Nc2ccc(C)cn2)nc1 ?
hgDAF12 agonist: 3.7; APP 5'UTR act: 23.2; hcDAF12 agonist: -0.3; NF-kB neuron act: 2.63; ssDAF12 agonist: -1.1

What do the screens show for `CC1=NN(C(C#N)c2ccccc2C)C(c2ccccc2)C1` (configuration not stated)?
hgDAF12 agonist: 1.2; hcDAF12 agonist: 3.9; ssDAF12 agonist: -1.6

Results for COc1ccc2nc(Nc3ccccc3OC)sc2c1 ?
hgDAF12 agonist: 20.4*; APP 5'UTR act: 202.5*; hcDAF12 agonist: 11.4*; NF-kB neuron act: 7.9*; ssDAF12 agonist: 1.6*; LXRb hcDAF ctr: 1.6; hcDAF12 conf: 8.7*; hgDAF12 conf: 21.8*; LXRb DAF12 ctr: 0.9

How did Clc1ccc(-c2nsc(N3CCOCC3)n2)c(Cl)c1 do in these assays?
hgDAF12 agonist: 16.1*; hcDAF12 agonist: 8.6*; ssDAF12 agonist: 0.7; LXRb hcDAF ctr: 1.0; hcDAF12 conf: 2.6; hgDAF12 conf: 15.9*; LXRb DAF12 ctr: 0.7

How did O=C(/C=C/Nc1ccc(F)cc1F)c1ccco1 do in these assays?
hgDAF12 agonist: 24.9*; APP 5'UTR act: 151.9*; hcDAF12 agonist: 15.1*; NF-kB neuron act: 4.89*; ssDAF12 agonist: 2.1*; LXRb hcDAF ctr: 1.9; hcDAF12 conf: 19.8*; hgDAF12 conf: 13.7*; LXRb DAF12 ctr: 1.0

Results for Oc1ccc(C=NNc2nc3ccccc3s2)c(O)c1 ?
hgDAF12 agonist: 13.3*; hcDAF12 agonist: 9.6*; ssDAF12 agonist: 1.8*; LXRb hcDAF ctr: 1.9; hcDAF12 conf: 5.2; hgDAF12 conf: 10.9*; LXRb DAF12 ctr: 1.4

How did NS(=O)(=O)c1ccc(N/C=C\C(=O)c2ccc(F)cc2)cc1 do in these assays?
hgDAF12 agonist: 16.1*; APP 5'UTR act: 126.0; hcDAF12 agonist: 6.7*; NF-kB neuron act: 3.22; ssDAF12 agonist: -0.1; LXRb hcDAF ctr: 0.8; hcDAF12 conf: 4.7; hgDAF12 conf: 12.9*; LXRb DAF12 ctr: 0.5

Results for CC(=O)N1CCN(C(=O)CN2C(=O)CC(C)(C)S(=O)(=O)c3ccccc32)CC1 ?
hgDAF12 agonist: -1.6; hcDAF12 agonist: -0.4; ssDAF12 agonist: -0.2

How did O=C(NC(=S)Nc1ccccc1)c1ccc(Br)o1 do in these assays?
hgDAF12 agonist: 17.1*; APP 5'UTR act: 71.5; hcDAF12 agonist: 7.9*; NF-kB neuron act: 1.94; ssDAF12 agonist: -0.6; LXRb hcDAF ctr: 0.7; hcDAF12 conf: 7.6*; hgDAF12 conf: 13.3*; LXRb DAF12 ctr: 0.4

What do the screens show for `CCCC[C@H]1C2CC(OC(=O)Nc3cccc(C(F)(F)F)c3)C(C2)[C@H]2CCCCN21` (some centres not stated)?
hgDAF12 agonist: 7.2; hcDAF12 agonist: -0.6; ssDAF12 agonist: -1.2

Results for c1ccc(Cn2nc(-c3ccccc3)nc2-c2ccccc2)cc1 ?
hgDAF12 agonist: 1.1; APP 5'UTR act: 16.6; hcDAF12 agonist: 1.9; NF-kB neuron act: 1.11; ssDAF12 agonist: 0.8

Results for COC(=O)[C@H](C(C)C)N(Cc1cn(Cc2ccc(C)cc2)nn1)S(=O)(=O)c1ccccc1Br ?
hgDAF12 agonist: 2.6; hcDAF12 agonist: -2.4; ssDAF12 agonist: -1.6

What do the screens show for `O=C(Nc1ccc2[nH]ccc2c1)c1ccc(F)cc1`?
hgDAF12 agonist: 15.9*; hcDAF12 agonist: 8.2*; ssDAF12 agonist: 1.5*; LXRb hcDAF ctr: 1.7; hcDAF12 conf: 5.9*; hgDAF12 conf: 20.5*; LXRb DAF12 ctr: 1.2

How did Cc1ccc2nc(-c3ccc(O)cc3)oc2c1 do in these assays?
hgDAF12 agonist: 18.5*; hcDAF12 agonist: 9.0*; ssDAF12 agonist: 2.2*; LXRb hcDAF ctr: 1.8; hcDAF12 conf: 7.2*; hgDAF12 conf: 21.5*; LXRb DAF12 ctr: 1.1

How did CC(=O)N1[C@H](CO)[C@@H](c2ccccc2)[C@@H]1CN(C(=O)c1ccc(F)cc1)C(C)C do in these assays?
hgDAF12 agonist: 1.0; hcDAF12 agonist: -1.8; ssDAF12 agonist: -0.7

Results for COC(=O)c1cc(-c2cccc(C(F)(F)F)c2)c(=O)n2c1CCC2 ?
hgDAF12 agonist: 1.4; hcDAF12 agonist: 1.8; ssDAF12 agonist: -0.9

What do the screens show for `Clc1ccc(OCc2cn3ccccc3n2)c2ncccc12`?
hgDAF12 agonist: 8.9; APP 5'UTR act: 82.6; hcDAF12 agonist: 1.1; NF-kB neuron act: 2.95; ssDAF12 agonist: -0.5

How did CN(C)c1ccc(N=Nc2nccs2)cc1 do in these assays?
hgDAF12 agonist: 18.3*; hcDAF12 agonist: 9.7*; ssDAF12 agonist: 2.2*; LXRb hcDAF ctr: 1.7; hcDAF12 conf: 10.9*; hgDAF12 conf: 19.8*; LXRb DAF12 ctr: 0.8

What do the screens show for `COc1ccc(C(=O)O/N=C(\N)c2cccc(C)c2)cc1OC`?
hgDAF12 agonist: 2.5; hcDAF12 agonist: 0.1; ssDAF12 agonist: -0.5
